Shown are actives, neighbours in structure and some others; about 17% of the full set was active somewhere.
DT40 TDP1 CPT: qHTS for Inhibitors of human tyrosyl-DNA phosphodiesterase 1 (TDP1): qHTS in cells in presence of CPT; actives 12% (n = 420,000); chicken DT40 Tdp1-/-;hTDP1 cells + 20 nM CPT, ATP luminescence, 48 h; AID 686979, 2013; Potency, µM (series often up to 46.2 µM), inactives show at the highest dose activity change, negative = growth inhibition, actives largely listed as inhibitors; note: % is set by controls: 0 for no effect and ±100 for the full control effect; nearly all actives have a fitted effect of over 55% in size
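Cell growth measured by CellTiter-Glo luminescence after a minimum 48 h, 37 C compound exposure with 20 nM CPT in Tdp1-knockout DT40 cells stably expressing hTDP1, seeded 400/well; qHTS titration format.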
ClpP mod: qHTS Assay for Activators of ClpP; actives 1.9% (n = 340,000); Potency, µM (titrated, usually from 57.5 µM), without a hit: top-dose activity change, negative = active; purified B. subtilis ClpP, FRET peptide cleavage, 20 min; ATP-dependent Clp protease proteolytic subunit (Bacillus subtilis (strain 168)), P80244; active = well fitted falling curve with a large enough effect; inconclusive = small, poorly fitted or top-dose-only effect; inactive = no such curve, though single readings can be large or run the other way; note: the source files actives as falling curves though it sought activators and does not explain the sign; nearly all actives have a fitted effect of over 65% in size
Target sequence (P80244 whole entry, looked up): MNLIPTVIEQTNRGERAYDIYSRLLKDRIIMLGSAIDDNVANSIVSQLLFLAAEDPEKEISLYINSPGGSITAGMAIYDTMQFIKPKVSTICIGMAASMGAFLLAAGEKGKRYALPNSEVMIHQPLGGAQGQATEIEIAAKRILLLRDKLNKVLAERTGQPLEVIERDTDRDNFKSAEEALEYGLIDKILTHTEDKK
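Purified B. subtilis ClpP, 10 microg/mL final in Tris/HCl pH8 with KCl, BSA, glycerol and Tween-20, cleaved an Abz/nitrotyrosine-quenched decapeptide. Fluorescence (ex 320, em 430) was read at 0 and 20 min at room temperature. Delta was normalized to 5.8 microM ADEP and DMSO/no-enzyme controls.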
TDP1 cell noCPT: qHTS for Inhibitors of human tyrosyl-DNA phosphodiesterase 1 (TDP1): qHTS in cells in absence of CPT; DT40 Tdp1-/- hTDP1 cells, no CPT, ATP luminescence, 48 h; Potency, µM (series often up to 46.2 µM), without a hit: top-dose activity change, negative = growth inhibition, most hits filed as inhibitors; actives 15% (n = 420,000); AID 686978, 2013; note: % is set by controls: 0 for no effect and ±100 for the full control effect; nearly all actives have a fitted effect of over 55% in size
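DT40 Tdp1-/-;hTDP1 cells, no CPT (DMSO vehicle only), 400 cells/well; compounds pin-transferred; ≥48 hr, 37 °C; CellTiter-Glo 30 min RT dark, luminescence read.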
TDP1 inh: qHTS Assay for Inhibitors of Tyrosyl-DNA Phosphodiesterase (TDP1). Tyrosyl-DNA phosphodiesterase 1 (Homo sapiens), Q9NUW8. recombinant TDP1, AlphaScreen DNA substrate cleavage. Potency, µM (series often up to 130 µM), for inactives: at the highest dose activity change, negative = inhibition, most hits filed as inhibitors. actives 0.28% (n = 350,000). AID 485290, 2010; note: % is set by controls: 0 for no effect and ±100 for the full control effect; nearly all actives have a fitted effect of over 40% in size
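Enzyme-compound mixtures sat 15 min at room temperature, followed by a 5 min reaction with 15 nM final substrate and 10 min with AlphaScreen beads. Recombinant human Tdp1 was used at 1 nM final.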
The depositor's hits bear a star; ? = inconclusive; nt = no result given; [ ] = remark or other dose. Unless noted, calls come from the whole dose curve; as a rule, active = well fitted curve in the direction sought with a large enough effect; inconclusive = small, poorly fitted or top-dose-only effect, or another doubt; inactive = no such curve, though single readings can be large; an effect the other way counts as inactive or inconclusive. Potency is the fitted concentration of half-maximal effect.

SMILES | DT40 TDP1 CPT | ClpP mod | TDP1 cell noCPT | TDP1 inh
Cc1ccc2sc(N(CCCN(C)C)C(=O)c3ccc(S(=O)(=O)N(C)C4CCCCC4)cc3)nc2c1C | 9.2µM* | -6% | 5.8µM* | nt
COc1ccc(NC(=O)CN(c2c(C)cccc2C)S(C)(=O)=O)cc1 | 0% | 1% | -17% | 5%
O=C(NCCCO)/C(=C\c1ccco1)NC(=O)c1ccco1 | 19% | 1% | -1% | 7%
COc1ccc(-c2nc3ccc(Br)cn3c2Cc2cccc(Cl)c2)cc1OC | ? | -8% | 21µM* | nt
COc1cccc(N2CCN(C(=O)c3cccn4c(=O)c5c(C)c(C)sc5nc34)CC2)c1 | -20% | nt | ? | 4%
O=C(Cc1csc(-c2ccccc2)n1)NCc1ccc(F)cc1 | 4% | 1% | -13% | 5%
C[C@@H]1CCCCO[C@H](CN(C)Cc2ccc(C(=O)O)cc2)[C@@H](C)CN([C@H](C)CO)C(=O)c2cc(N(C)C)ccc2O1 | -17% | -4% | -8% | nt
COC(=O)C(CCSC)NC(=O)c1cc2c(n(-c3ccc(C)cc3)c1=O)CC(C)(C)CC2=O (centres undefined) | 1% | 3% | -9% | nt
N#Cc1ccccc1COC(=O)c1ccc2c(c1)OCO2 | 0% | -1% | ? | -7%
N#CC1=C(N)SC(N)=C(C#N)C1c1ccc([N+](=O)[O-])cc1 | 15µM* | 2% | ? | 8%
Cc1noc(C)c1NC(=O)Nc1ccc2c(c1)CC(=O)N([C@H](C)CO)C[C@@H](C)[C@H](CN(C)CC1CCCCC1)O2 | -24% | -2% | -7% | 1%
COC(=O)c1cc(NC(=O)Cc2coc3cc(OC)ccc23)cc(C(=O)OC)c1 | 23µM* | -3% | ? | 0%
CCc1cccc(C)c1NC(=O)c1ccc2c(c1)CCN2S(=O)(=O)c1ccc(Cl)cc1 | ? | 0% | 9.2µM* | 5%
Cn1c2cc(S(C)=O)sc2c2cnn(Cc3cccc(O)c3)c(=O)c21 (centres undefined) | nt | nt | nt | 1%
COc1ccc(N2C(=O)C(Cl)=C(N3CCOCC3)C2=O)cc1 | -19% | nt | 29µM* | nt
S=c1[nH]nc(-c2cc(-c3ccco3)[nH]n2)n1-c1ccccc1Cl | -8% | -2% | -19% | 3.5µM*
COc1ccc(CCn2c(C)cc(C(=O)CCl)c2C)cc1OC | 6.5µM* | -1% | 5.2µM* | 7%
COC(=O)c1ccc(OCC(=O)NC2CCCCCCC2)cc1 | ? | nt | 16µM* | 1%
Cn1cccc1CC(=O)N/N=C/C=C/c1ccco1 | ? | -4% | -13% | 5%
CCCOCc1cc(CN2CCN(c3ccccc3OC)CC2)c(O)c2ncccc12 | 4.6µM* | 1% | 2.9µM* | 13%
CCCOc1ccc(C2C(=O)N(C3CCCCCC3)CC(=O)N2Cc2ccc(OC)cc2)cc1OC (centres undefined) | ? | -2% | 23µM* | 5%
CC1=NN(C(N)=S)C(=O)C1N=Nc1cccc([N+](=O)[O-])c1 (centres undefined) | ? | 1% | -13% | nt
CCOC(=O)c1ccc(N2C(=O)c3[nH]nc(-c4ccc(C)cc4)c3C2c2ccc(O)c(OCC)c2)cc1 (centres undefined) | 18µM* | -5% | 23µM* | 7%
CCOc1ccc(CONS(=O)(=O)c2ccc(NC(C)=O)cc2)cc1Cl | ? | nt | 9.2µM* | 8%
O=C(OCCN1C(=O)c2ccccc2C1=O)c1cc(S(=O)(=O)N2CCOCC2)ccc1Cl | 9% | -6% | 3% | 7%
SMILES | DT40 TDP1 CPT | ClpP mod | TDP1 cell noCPT | TDP1 inh
OC(c1cc(C(F)(F)F)nc2c(Cl)cc(Cl)cc12)C1CCCCN1 (centres undefined) | 18µM* | nt | ? | 5%
O=[N+]([O-])c1ccc(S(=O)(=O)Nc2ccc3c(c2)OCCO3)cc1 | ? | -2% | 16µM* | nt
COc1ccc(-c2cn3c(C)c(C(=O)Nc4cccc(NC(C)=O)c4)sc3n2)cc1 | ? | -4% | 3% | 4%
C[C@H](CO)N1C[C@H](C)[C@H](CN(C)S(=O)(=O)c2cn(C)cn2)Oc2ccc(NC(=O)Nc3ccc(C(F)(F)F)cc3)cc2CC1=O | ? | 1% | 13µM* | 1%
COc1ccc(OC)c(C(=O)/C=C/c2ccccc2C(F)(F)F)c1 | 26µM* | 0% | 21µM* | 8%
Oc1ccc(Cl)c(CN2CCN(c3ncc(Cc4ccccc4)cn3)CC2)c1 | ? | -8% | 18µM* | nt
CN(Cc1ccccc1)c1nc(-c2cccc([N+](=O)[O-])c2)nc2ccccc12 | 18µM* | 1% | 18µM* | 4%
c1ccc(CN2CCC(Nc3nc(-c4cccs4)nc4ccccc34)CC2)cc1 | 8.2µM* | ? | 18µM* | 11%
CCn1c(=O)cc(OCC(=O)N2CCN(c3cccc(C)c3C)CC2)c2ccccc21 | 9.2µM* | -1% | 7.3µM* | 6%
CCN(CC)C(=O)Cn1c(=O)c2ccccc2n2c(=S)sc(-c3cccc(C)c3)c12 | ? | -2% | ? | -5%
Cc1ccc(NC(=O)c2ccc(Cl)c(N3C(=O)C=CC3=O)c2)cc1 | 1.2µM* | -3% | 2.1µM* | 10%
COc1cc2c(cc1OC)C(C)N(C(=O)c1ccc(Br)o1)CC2 (centres undefined) | ? | -20% | 16µM* | 3%
CC(C)Oc1ccc(CNS(=O)(=O)c2csc(C(N)=O)c2)cc1 | 16µM* | -3% | 21µM* | 0%
CC(C)C[C@H]1CN=C(N(C)C)N1CC1CCCC1 | ? | -1% | ? | -3%
CCCCCCn1nc(C(=O)Nc2nc3c(s2)CCCC3)c2ccccc2c1=O | 15µM* | -4% | ? | 5%
COc1cc(Cl)c(C)cc1NC(=O)c1sc2nc(C)cc(C)c2c1N | -2% | -16% | -25% | 4%
CC1(c2nnc(-c3cccc(Cl)c3)o2)CC(c2cccc(Cl)c2)=NO1 (centres undefined) | ? | -1% | ? | nt
Cc1c(C(=O)NCc2ccc([N+](=O)[O-])cc2)sc(=O)n1Cc1ccc(-c2ccccc2)cc1 | ? | -3% | ? | nt
Cc1cc(-c2ccccc2)nc(N/N=C/c2ccccc2)n1 | 21µM* | nt | 23µM* | -1%
O=C(N/N=C1\C(=O)c2cccc3cccc1c23)c1ccc(O)cc1 | ? | 0% | ? | 0%
